The list is not random: actives were taken first. Their share in the collection is about 3.8%.
KCNH2 WT inh = qHTS for Inhibitors of KCHN2 3.1: Wildtype qHTS; AID 720551, 2013; U2OS, BacMam KCNH2, thallium flux FluxOr; stronger effect = lower value; hit rate 0.37% among 340,000; activity change, % at 1.84 µM;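 active = maximum activity change below -70%; inconclusive = maximum activity change between -70% and -50%; inactive = maximum activity change above -50%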; note: % is set by controls: 0 for no effect and ±100 for the full control effect
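U2OS cells were transduced with wild-type KCNH2 virus (2.03 x 10^8 / mL) for 4 h at room temperature, then cultured overnight at 37 C. Thallium flux was read with FluxOr dye. Rate constants were normalized to DMSO controls.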
MBNL1 CUG block = qHTS Assay for Inhibitors of MBNL1-poly(CUG) RNA binding. Muscleblind-like protein 1 (Homo sapiens), Q9NR56. TR-FRET MBNL1-His/biotin-(CUG)12 binding, 665/545 ratio. Potency, µM (titrated, usually from 57.5 µM), without a hit: top-dose activity change, negative = inhibition, most hits filed as inhibitors. hit rate 0.036% among 280,000; active = well fitted inhibition curve with a large enough effect in the signal ratio, with a control signal flat, not every such curve was filed as active; inconclusive = small, poorly fitted or top-dose-only effect, or effect the other way, or a change in a side signal; inactive = no such curve, though single readings can be large or run the other way; the % refers to the signal ratio; note: potency is the fitted concentration of half-maximal effect; % is set by controls: 0 for no effect and ±100 for the full control effect
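Inhibition of protein-RNA binding appears as loss of TR-FRET between terbium anti-His antibody on MBNL1-His and streptavidin-XL665 on biotin-(CUG)12. Activity is normalized to buffer-only and uninhibited-complex controls.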
KCNH2 3.1 inh = qHTS for Inhibitors of KCHN2 3.1: Mutant qHTS; Potassium voltage-gated channel subfamily H member 2, brain isoform KCNH2 3.1 (human); hit rate 0.95% among 340,000; AID 720553, 2013; U2OS KCNH2 3.1, thallium flux FluxOr; stronger effect = lower value; activity change, % (tested at about 1.8 µM);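 active = maximum activity change below -70%; inconclusive = maximum activity change from -70% to -50%; inactive = maximum activity change above -50%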;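 note: thallium influx rate constant from kinetic fluorescence after stimulation buffer; % is set by controls: 0 for no effect and ±100 for the full control effect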
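Steps: virus added to U2OS suspension (4 h, RT, dark); medium with 10% FBS added, cells plated, 37 C overnight; FluxOr/Red40 loading buffer 45 min RT; stimulation buffer, 2 min kinetic read; rate constant normalized.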
CBFb RUNX1 block = qHTS Assay for Compounds Blocking the Interaction Between CBF-beta and RUNX1 for the Treatment of Acute Myeloid Leukemia; Runt-related transcription factor 1 (Homo sapiens) + Core-binding factor subunit beta …; AlphaScreen CBFb-His/RUNX1-biotin binding, biochemical; Potency, µM (titrated, usually from 59.8 µM), for the others: at the highest dose activity, negative = inhibition, most hits filed as inhibitors; 230,000 tested, under 10 active; AID 1477, 2009; note: % of control where 0% means no effect
Target sequence (Q01196 whole entry, looked up): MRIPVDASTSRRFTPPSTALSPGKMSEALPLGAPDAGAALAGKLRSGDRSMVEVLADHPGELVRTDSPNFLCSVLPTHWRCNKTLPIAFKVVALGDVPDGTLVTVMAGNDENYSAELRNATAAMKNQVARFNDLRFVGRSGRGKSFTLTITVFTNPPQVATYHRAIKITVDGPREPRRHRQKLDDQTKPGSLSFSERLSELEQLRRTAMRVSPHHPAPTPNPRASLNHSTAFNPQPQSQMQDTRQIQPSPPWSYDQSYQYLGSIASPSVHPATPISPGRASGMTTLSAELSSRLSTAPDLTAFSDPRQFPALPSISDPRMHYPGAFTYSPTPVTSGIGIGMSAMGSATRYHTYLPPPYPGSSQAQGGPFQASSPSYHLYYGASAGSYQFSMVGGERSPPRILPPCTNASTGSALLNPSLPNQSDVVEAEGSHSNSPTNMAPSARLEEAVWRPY
Target sequence (Q13951 whole entry, looked up): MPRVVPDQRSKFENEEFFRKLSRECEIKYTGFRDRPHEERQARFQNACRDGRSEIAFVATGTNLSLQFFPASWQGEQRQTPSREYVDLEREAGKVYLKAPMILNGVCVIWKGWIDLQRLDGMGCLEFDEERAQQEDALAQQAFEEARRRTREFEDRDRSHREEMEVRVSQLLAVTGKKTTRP
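CBF-beta (His) and RUNX1 (biotin), 30 nM each; 20 min preassociation; + compound, 15 min; + beads 50 ng each (Ni, streptavidin), 90 min; RT; AlphaScreen read.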
VDR inh = Inhibitors of the vitamin D receptor (VDR): qHTS; Vitamin D3 receptor (Homo sapiens), P11473; VDR-SRC2-3 peptide fluorescence polarization, 2 h; Potency, µM, without a hit: max response, negative = inhibition, hits mostly inhibitors; hit rate 0.93% among 400,000; AID 504847, 2011; note: potency is the fitted concentration of half-maximal effect; % is set by controls: 0 for no effect and ±100 for the full control effect
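FP read-out; VDR + SRC2-3 coactivator peptide; 23 nl compound by pintool; 2 h RT incubation; reagents held at 4 deg C, protected from light.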
PLK1 PBD block = qHTS for Inhibitors of PLK1-PDB (polo-like kinase 1 - polo-box domain): Primary Screen; Serine/threonine-protein kinase PLK1 (Homo sapiens), P53350; Plk1 PBD binding of FITC phosphopeptide, fluorescence polarization; Potency, µM, for inactives: max response, negative = inhibition, actives largely listed as inhibitors; hit rate 2.8% among 360,000; note: potency is the fitted concentration of half-maximal effect; series mostly up to about 57 µM; % is set by controls: 0 for no effect and ±100 for the full control effect; nearly all actives have a fitted effect of over 65% in size
* marks the source's active call; other numbers are inactive results; i = inactive; ? = inconclusive; nt = no result given; ! = a repeat was not active; [ ] = remark or other dose. Unless noted, calls come from the whole dose curve; as a rule, active = well fitted curve in the direction sought with a large enough effect; inconclusive = small, poorly fitted or top-dose-only effect, or another doubt; inactive = no such curve, though single readings can be large; an effect the other way counts as inactive or inconclusive.

SMILES | KCNH2 WT inh | MBNL1 CUG block | KCNH2 3.1 inh | CBFb RUNX1 block | VDR inh | PLK1 PBD block
O=C(Nc1cccc(-c2cccc(F)c2)c1)C1CCN(C2CCC2)CC1 | -97* | -2% | -91* | nt | -4% | -13%
O=C(OCC(=O)N1N=C(c2ccc(Cl)cc2)CC1c1ccco1)c1cncc(Br)c1 (centres undefined) | 5 | nt | -19 | nt | 71µM* | ?
O=C(O)CCCC(=O)Nc1ccc(OCc2nc3ccccc3s2)cc1 | i | 5% | -9 | -14% | ? | 4.2µM*
Nc1nc(Cl)cc(N2CCC(c3cc(-c4ccc(Cl)cc4)n[nH]3)CC2)n1 | 1 | 5% | -74* | -6% | -2% | 1%
COc1cc(/C=C2/C(=O)CNC2=O)ccc1O | -2 | 5% | 9 | -12% | 0% | 29%
CCCN1C(=O)C2(c3ccccc31)c1c(oc3cc(C)c(C)cc3c1=O)C(=O)N2CCCOC (centres undefined) | nt | nt | nt | nt | 3% | nt
CSC1=NSC2=NC(=O)/C(=C/c3coc4ccc(O)cc4c3=O)C(=N)N12 | -9 | 6% | nt | -3% | ? | ?
CC(=O)N[C@@H](CSC/C=C(\C)CC/C=C(\C)CCC=C(C)C)C(=O)O | nt | nt | nt | 7% | 50µM*! | nt
CSc1ccc(S(=O)(=O)NCC(=O)OC(C)C(=O)NCc2ccccc2)cc1[N+](=O)[O-] (centres undefined) | 2 | nt | -8 | nt | -7% | -7%
CC(=O)c1cc(NC(=O)c2ccccc2)c(=O)oc1C | -2 | 3% | -1 | 1% | -5% | ?
COc1ccc(CCNC(=O)COC(=O)C23CC4CC(CC(Br)(C4)C2)C3)cc1 | -88* | nt | -18 | 13% | -2% | 0%
CCOC(=O)C1=C(CN2CCN(c3ccc(Cl)cc3)CC2)NC(=O)NC1c1ccc(OC)cc1 (centres undefined) | nt | nt | nt | nt | -6% | nt
COc1ccccc1NC(=O)CN1CCN(CC(=O)Nc2ccc(OCc3ccccc3)cc2)CC1 | -25 | 8% | -79* | 1% | 8% | -1%
Cc1ccc(-n2c(Cc3ccccc3)nnc2SCC(=O)NNC(=O)Cc2ccccc2)cc1 | 0 | -8% | -80* | 0% | 14% | -4%
COc1cc2c(c(OC)c1OC)-c1c(cc(OC)c(OC)c1OC)CC(C)C(C)C2 (centres undefined) | nt | nt | nt | 12% | -17% | nt
CCOc1cc(Cn2c(-c3ccc(O)c(OCC)c3)nc3ccccc32)ccc1O | nt | nt | nt | nt | 1% | nt
N#Cc1c2n(c3c(=O)n(CC(=O)c4ccc([N+](=O)[O-])cc4)cnc13)CCCCC2 | -101* | ? | -16 | 0% | -15% | -3%
CCn1c(-c2cc(-c3cccc(OC)c3)nc3ccccc23)n[nH]c1=S | 2 | 13% | -78* | -10% | 1% | -8%
COc1ccc(N2CCN(C(=O)C3CCN(S(=O)(=O)c4cnc[nH]4)CC3)CC2)cc1 | nt | nt | nt | nt | -2% | nt
Cc1cc(Cl)ccc1OCC(=O)N(Cc1ccco1)Cc1ccco1 | nt | nt | nt | nt | -5% | nt
CCOC(=O)c1ccc(NC(=O)c2c(-c3c(F)cccc3Cl)noc2C)cc1 | nt | nt | nt | nt | 12% | nt
COc1ccccc1-n1c(SCC(N)=O)nc2c(c1=O)SCC2 | -7 | 18% | -70* | 7% | 7% | -22%
NCCNCCNCCN | 1 | -14% | 6 | 3% | 10% | -10%
O=[N+]([O-])c1ccc(N2CCCCC2)nc1N1CCCCC1 | -1 | ? | -7 | ? | 2% | -7%
CCOC(=O)C1(C)NC(c2ccc(OC)c(OC)c2)C2C(=O)N(c3cccc(C(C)=O)c3)C(=O)C21 (centres undefined) | 5 | nt | 12 | nt | nt | 1%
SMILES | KCNH2 WT inh | MBNL1 CUG block | KCNH2 3.1 inh | CBFb RUNX1 block | VDR inh | PLK1 PBD block
Cc1cc(SCC(=O)N/N=C/c2ccc(O)c(O)c2O)c(C)cc1Br | 1 | 5% | 3 | -19% | -18% | 6µM*
COc1cc(C2NC(=O)c3ccccc3O2)cc(OC)c1OC (centres undefined) | -2 | -7% | -2 | -1% | -7% | -2%
Cc1nc2ccc(F)cc2cc1C(=O)Nc1ccc(Cl)c(Cl)c1 | -130* | 22% | 4 | ? | -8% | -11%
CC(C)c1ccc(N2C(=O)CC(Sc3nc4ccccc4o3)C2=O)cc1 (centres undefined) | -10 | 4% | -7 | 3% | -1% | -19%
CSc1cccc(NS(=O)(=O)c2cn(C)c(C)n2)c1 | nt | nt | nt | nt | 12% | nt
CN1CCN(Cc2nc3ccccc3c(=O)n2Cc2nc(-c3ccc([N+](=O)[O-])cc3)cs2)CC1 | 25 | ? | -28 | -6% | -13% | 30µM*
Cc1ccc(-c2cc(C(=O)NCCc3ccc(S(N)(=O)=O)cc3)c3ccccc3n2)cc1 | 2 | 38% | -6 | -3% | 16% | -11%
COc1cc(/C=C2\C(=N)N3N=CSC3=NC2=O)ccc1OS(=O)(=O)c1ccccc1 | 9 | 4% | 3 | nt | 79µM* | ?
CN1CC=C2C(C#N)=C(N)C(C#N)(C#N)[C@H](c3ccoc3)[C@H]2C1 | 11 | ? | -2 | -16% | ? | 15µM*
O=C(CSc1n[nH]c(=O)[nH]c1=O)N/N=C/C=C\c1ccccc1 | 1 | ? | 1 | 19% | 2% | 24µM*
Cc1sc(NC(=O)/C=C/C(=O)O)c(C(N)=O)c1-c1ccc(C(C)(C)C)cc1 | -5 | -3% | 1 | -4% | 79µM* | 27µM*
COc1cccc2[nH]c3c(Cl)ncnc3c12 | -184* | ? | 0 | 2% | ? | -9%
CCCCc1nc2c(c3c1C[C@H](C)OC3)CN(C(=O)Nc1cccc(C#N)c1)CC2 | nt | nt | nt | 7%[13.1 µM] | nt | nt
Cn1c2c(c(=O)n(C)c1=O)C(c1cccc(O)c1)CC(=O)N2 (centres undefined) | nt | nt | nt | nt | -15% | nt
CCCCN(C(=O)Cc1ccc(S(=O)(=O)N2CCOCC2)s1)c1c(N)n(CCCC)c(=O)[nH]c1=O | -75* | nt | -4 | nt | -10% | -6%
Cn1c(N)c(C(=O)COC(=O)CSc2ccc3ccccc3c2)c(=O)n(C)c1=O | 2 | -2% | 13 | 8% | 9% | -10%

Screens (PubChem)
